# Screening results as filed in PubChem BioAssay.
# This excerpt belongs to a sample that is enriched for hits.
# IL1B secr inh: qHTS for Inhibitors of Inflammasome Signaling: IL-1-beta AlphaLISA Primary Screen. activity change, % at 57.5 µM. THP-1 LPS/ATP IL-1B secretion, AlphaLISA, 16 h; active compounds read low. AID 743279, 2014. actives 4.7% (n = 360,000); in the data active means activity change below about -50%; inconclusive means mostly about -30% to -49%
#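 Secreted IL-1B measured by AlphaLISA bead assay after 16 h compound exposure of THP-1 cells; compounds (final up to 57.5 uM) added 1 h before LPS (250 ng/mL) and ATP (1.25 mM) stimulation; lower signal means less secretion.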
# DT40 TDP1 no CPT: qHTS for Inhibitors of human tyrosyl-DNA phosphodiesterase 1 (TDP1): qHTS in cells in absence of CPT; actives 15% (n = 420,000); Potency, µM (doses to about 46.2 µM), for the others: top-dose activity change, negative = growth inhibition, actives largely listed as inhibitors; DT40 Tdp1-/- hTDP1 cells, no CPT, ATP luminescence, 48 h; AID 686978, 2013; further: potency means the concentration at half of the fitted maximal effect; nearly all actives have a fitted effect of over 55% in size
#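 Seeded 400 DT40-hTDP1 cells/well (vehicle DMSO, no 20 nM CPT); pinned compounds; ≥48 hr at 37 °C; CellTiter-Glo luminescence as viability measure.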
# ALOX12 inh: Primary qHTS assay for inhibitors of human arachidonate 12S-lipoxygenase (ALOX12): Round 2; Polyunsaturated fatty acid lipoxygenase ALOX12 (Homo sapiens), P18054; purified 12hLO, xylenol orange hydroperoxide absorbance; Potency, µM (highest dose often 108 µM), for the others: at the top dose activity change, negative = inhibition, actives largely listed as inhibitors; actives 1.1% (n = 580,000); AID 1671190, 2021; further: potency means the concentration at half of the fitted maximal effect
# Target sequence (P18054 whole entry, looked up): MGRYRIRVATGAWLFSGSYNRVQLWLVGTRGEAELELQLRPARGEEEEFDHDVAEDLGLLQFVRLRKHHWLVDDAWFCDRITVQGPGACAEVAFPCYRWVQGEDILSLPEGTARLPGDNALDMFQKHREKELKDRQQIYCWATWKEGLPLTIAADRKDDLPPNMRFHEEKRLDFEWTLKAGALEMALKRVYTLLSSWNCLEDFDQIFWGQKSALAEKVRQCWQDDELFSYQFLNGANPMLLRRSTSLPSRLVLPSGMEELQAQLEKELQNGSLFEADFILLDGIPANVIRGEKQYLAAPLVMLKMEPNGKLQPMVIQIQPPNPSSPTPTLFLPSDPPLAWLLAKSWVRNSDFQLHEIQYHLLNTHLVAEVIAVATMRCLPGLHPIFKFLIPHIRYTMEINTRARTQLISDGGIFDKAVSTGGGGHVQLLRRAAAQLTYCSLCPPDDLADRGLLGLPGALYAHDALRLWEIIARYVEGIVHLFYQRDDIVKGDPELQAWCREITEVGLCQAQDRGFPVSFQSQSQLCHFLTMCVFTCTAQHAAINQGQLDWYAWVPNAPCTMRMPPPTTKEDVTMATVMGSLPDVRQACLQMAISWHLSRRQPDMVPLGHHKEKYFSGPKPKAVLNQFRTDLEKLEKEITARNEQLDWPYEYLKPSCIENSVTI
#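 Purified human 12hLO at 150 nM in 25 mM Hepes, 0.01% Triton X-100, pH 7.0, preincubated 15 min at room temperature with compound. Reaction started with 40 uM arachidonic acid, 30 min at room temperature. Hydroperoxide measured by Fe-xylenol orange, 573/405 nm absorbance ratio.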
# HT1080 IDH1KD tx: qHTS for induction of synthetic lethality in tumor cells producing 2HG: qHTS for the HT-1080-IDH1KD cell line | HT-1080 IDH1 knockdown viability, ATP luminescence, 48 h | Potency, µM (top dose mostly 46.1 µM), for the others: at the top dose activity, negative = toxicity, usual class: cytotoxic | actives 2% (n = 360,000) | AID 686971, 2013;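 further: potency means the concentration at half of the fitted maximal effect; 0% = DMSO wells and -100% = cell-free medium wells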
#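 Assay cells: HT-1080 with IDH1 knockdown, 750 per well, RPMI/5% FBS. Exposure: 48 h at 37 °C following 2 h pre-incubation. Read: CellTiter-Glo luminescence; fitted concentration-response, curve class assigned.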
# HT1080-NT tox: qHTS for induction of synthetic lethality in tumor cells producing 2HG: qHTS for the HT-1080-NT fibrosarcoma cell line; HT-1080-NT fibrosarcoma viability, CellTiter-Glo ATP luminescence, 48 h; Potency, µM (top dose mostly 46.1 µM), inactives show at the highest dose activity, negative = less viability, hits mostly cytotoxic; actives 1.6% (n = 360,000);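 further: NT is the 2HG producing partner of a matched IDH1 knockdown line; potency means the concentration at half of the fitted maximal effect; 0% = DMSO-treated cells and -100% = media-only wells without cells; nearly all actives have a fitted effect of over 55% in size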
#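 HT-1080-NT fibrosarcoma cells (2HG-overproducing), 750 cells/well in RPMI with 5% FBS, dosed after 2 h and incubated 48 h at 37C. CellTiter-Glo luminescence normalized to DMSO and no-cell wells; concentration-response curves fitted and classed.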
# TDP1 cell CPT: qHTS for Inhibitors of human tyrosyl-DNA phosphodiesterase 1 (TDP1): qHTS in cells in presence of CPT. Potency, µM (highest dose often 46.2 µM), inactives show top-dose activity change, negative = growth inhibition, most hits filed as inhibitors. chicken DT40 Tdp1-/-;hTDP1 cells + 20 nM CPT, ATP luminescence, 48 h. AID 686979, 2013. actives 12% (n = 420,000); further: potency means the concentration at half of the fitted maximal effect; nearly all actives have a fitted effect of over 55% in size
#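 Cell growth measured by CellTiter-Glo luminescence after a minimum 48 h, 37 C compound exposure with 20 nM CPT in Tdp1-knockout DT40 cells stably expressing hTDP1, seeded 400/well; qHTS titration format.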
# * = called active by the depositor; ? = inconclusive; . = no result shown; [ ] = another dose, or the depositor's remark. Unless noted, the call rests on the fitted dose curve; in most records, active means well fitted curve in the direction sought with a large enough effect; inconclusive means small, poorly fitted or top-dose-only effect, or another doubt; inactive means no such curve, though single readings can be large; an effect the other way counts as inactive or inconclusive. Unless noted, on the % scale 0 is the no-effect control and ±100 the full control effect.
SMILES,IL1B secr inh,DT40 TDP1 no CPT,ALOX12 inh,HT1080 IDH1KD tx,HT1080-NT tox,TDP1 cell CPT
c1cnc2c(-n3nc(C4CCOCC4)nc3C3CC3)cccc2c1,.,.,18%,.,.,.
CCOC(=O)[C@@H]1[C@H]2COc3cc(OC)ccc3[C@H]2N2C(=O)N(c3cccc(Cl)c3)C(=O)[C@@]12C,-26,?,.,10%,-25%,?
CCOc1ccc(/C=C/C(=O)c2ccccc2)cc1,?,?,6%,5%,6%,?
CSc1nc2sc3c(c2c(=O)n1-c1ccc(C)cc1)CCCC3,.,8.2µM*,0%,.,.,?
CC1(C)Cc2nc3sc4c(=O)n(CC(=O)NCc5ccco5)cnc4c3cc2CO1,36,8.2µM*,-7%,10µM*,?,4.6µM*
C[C@@]12CCC3[C@@](CCC4[C@@]3(C)CCC[C@@]4(C)C(=O)NC3CCCCC3)(CC1=O)C2 (stereo partly specified),12,23µM*,-14%,4%,2%,18µM*
COc1cc(/C=N/NC(=O)C2COc3ccccc3O2)cc(OC)c1OC (stereo unspecified),8,-28%,-1%,-7%,1%,-4%
CCC/C(C#Cc1cc(OC)cc(OC)c1)=C1/c2ccccc2C(=O)N1c1ccccc1,0,?,?,-3%,15%,26µM*
CC1CCCCN1C(=O)c1cc2nc(-c3ccccc3)cc(-c3ccccc3)n2n1 (stereo unspecified),-61*,23µM*,-12%,?,?,16µM*
CCOc1ccc(-c2cn3c(n2)sc2cc(C(=O)NCCc4ccc(OC)cc4OC)ccc23)cc1,.,?,-3%,.,.,-21%
Cc1cc(CNC(=O)Cc2nonc2C)c2[nH]c(-c3ccccc3)c(C)c2c1,.,.,16%,.,.,.
CC(=O)NCCNC(=O)c1ccc(-n2c(C)ccc2C)cc1,-76*,-29%,4%,-6%,-9%,-16%
CCOC(=O)[C@]12CCC=C1N(Cc1ccc(Cl)cc1Cl)C(=O)[C@H](CC(=O)NCC1CCCCC1)C2,?,?,-19%,?,?,?
CCOc1ccc(/C=C2\SC(=S)N(CCC(=O)N(CCO)c3ccccc3)C2=O)cc1,-81*,?,11%,?,?,?
CC(C)c1nn2c(=O)cc(COC(=O)c3cccc(NC(=O)COc4ccc(F)cc4)c3)nc2s1,.,21µM*,-22%,.,.,13µM*
C=CCNc1ccc2c(c1)OC[C@@H](CC(C)C)NS2(=O)=O,.,.,3%,.,.,.
COc1ccc(CN2CCCC(n3cc(C(=O)N4CCCCC4)nn3)C2)c(OC)c1OC (stereo unspecified),.,-12%,5%,.,.,-5%[9.04 µM]
Cc1cccc(CNc2ncncc2-c2ccccc2CN(C)C)c1,.,-12%,-2%,.,.,-4%
COc1cccc(-c2onc3ccc(C4(C)OCCO4)cc23)c1,-87*,?,-8%,-4%,0%,?
COCCn1c(SCC(=O)c2c[nH]c3ccccc23)nc2cc(C(=O)NCC(C)C)ccc2c1=O,.,-19%,2%,.,.,?
O=C(CN1CCCC1)N/N=C/c1c(O)ccc2ccccc12,170,?,-1%,16µM*,?,?
CCOc1ccc(Nc2nc(N)nc(CSC(=S)N3CCOCC3)n2)cc1,?,21µM*,0%,-13%,-1%,?
CCn1c(C(=O)NCc2cccnc2)cc2sc(Cl)cc21,-11,?,1%,?,?,-29%
CCCCN(CC)CCCNC(=O)Cn1ncc2c3ccccc3n(Cc3ccccc3F)c2c1=O,.,12µM*,?,.,.,13µM*
COC(=O)c1c(NC(=O)CN(C)CC(=O)Nc2ccc(C)cc2)sc2c1CCC(C)C2 (stereo unspecified),4,?,26%,9%,6%,?
SMILES,IL1B secr inh,DT40 TDP1 no CPT,ALOX12 inh,HT1080 IDH1KD tx,HT1080-NT tox,TDP1 cell CPT
CCCCN(CCCC)c1ccc(/C=C2\C=Cc3ccccc32)cc1,.,-24%,.,.,.,-21%
Cc1cc(C)cc(NC(=O)C(C)N2C(=O)c3ccccc3C2=O)c1 (stereo unspecified),4,-6%,-34%,6%,9%,3%
COc1cc(CNCCc2c[nH]c3ccccc23)ccc1OCc1ccccc1F,-57*,?,-22%,?,?,18µM*
OCC1(Cc2ccc(F)cc2F)CCCN(CCCc2ccccc2)C1 (stereo unspecified),-55*,15µM*,4%,-7%,-2%,?
COc1ccc(/C=C2\CCC(C3CCCC3)C2=O)cc1Cn1cccn1 (stereo unspecified),-80*,?,-19%,-8%,-1%,18µM*
CCOc1ccc(CCNC(=O)c2sc3nc4n(c(=O)c3c2C)CCCC4)cc1,.,?,-28%,.,.,?
CCOc1ccc(NC(=O)c2ccc(Cl)c(-n3c(C)nc4cccnc43)c2)cc1,.,.,-8%,.,.,.
COc1cccc(-c2nccc3c(=O)cc(N4CCOCC4)oc23)c1,.,.,45µM*,.,.,.
Cc1cc(C)n(-c2nc(SCCN(C)C)c3c4c(sc3n2)COC(C)(C)C4)n1,-60*,18µM*,22%,?,18µM*,22µM*
CCCCc1c(CCC)c(=N)c2ccccc2n1C,-77*,5.2µM*,?,21µM*,-15%,23µM*
O=Cc1ccc(OCc2ccc(Br)cc2)cc1,.,.,-51%,.,.,.
COc1ccccc1OCC(O)Cn1c(=N)n(Cc2ccccc2)c2ccccc21 (stereo unspecified),-73*,8.2µM*,-19%,-13%,?,21µM*
CCn1nc(C(=O)N(C)CCOc2ccc(C)cc2)c2ccccc2c1=O,.,.,-18%,.,.,.
C/C(=N\NC(=S)Nc1cc(S(=O)(=O)N2CCOCC2)ccc1Cl)c1ccccc1F,0,2.3µM*,?,?,-17%,3.3µM*
CC(C)c1nc(C2Cc3ccccc3N2C(=O)NCc2ccco2)no1 (stereo unspecified),.,.,16%,.,.,.
